Laboratory results: PubChem BioAssay AID2081 (NMMLSC, 2009)
Active and inactive are the calls of the source. The rule behind the calls is not given here.

Biological target: Bcl-2-like protein 2 (Homo sapiens) (UniProt Q92843)
Assay: Bcl-W/Bim complex disruptors – biochemical, multiplexed, bead-based flow cytometry, HTS hits, confirmation (AID 2081)

Sequence of Bcl-2-like protein 2 (Homo sapiens) (Q92843 whole entry, looked up): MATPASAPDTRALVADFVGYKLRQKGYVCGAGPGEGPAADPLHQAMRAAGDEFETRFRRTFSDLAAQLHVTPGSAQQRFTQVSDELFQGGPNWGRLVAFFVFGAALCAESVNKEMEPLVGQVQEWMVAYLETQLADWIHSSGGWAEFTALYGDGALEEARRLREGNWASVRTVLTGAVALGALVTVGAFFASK

Compound: O=C1NC(=O)C2(Cc3c(nc4ccccn4c3=O)N3CCCCCC32)C(=O)N1Cc1ccccc1 (configuration not stated)
- outcome: inactive

Compound: O=C1NC(=O)C(=Cc2ccc(-c3cc(Cl)ccc3[N+](=O)[O-])o2)C(=O)N1
- outcome: inactive
